Among the data in paper PMC7819943, “Rice protein-binding microarrays: a tool to detect cis-acting elements near promoter regions in rice” are binding signal values, retold here.

Over roughly 39,000 sequences, “fluorescence intensity (a.u.)” has its median near 4,300; the highest 2% begin near 39,000. The sample holds the highest values, similar sequences and a random draw of the others, so the mix is not that of the screen.

The target of the assay is T1, OsSMF1 (Oryza sativa, UniProt Q6ZLB0 1-436).
T1 sequence: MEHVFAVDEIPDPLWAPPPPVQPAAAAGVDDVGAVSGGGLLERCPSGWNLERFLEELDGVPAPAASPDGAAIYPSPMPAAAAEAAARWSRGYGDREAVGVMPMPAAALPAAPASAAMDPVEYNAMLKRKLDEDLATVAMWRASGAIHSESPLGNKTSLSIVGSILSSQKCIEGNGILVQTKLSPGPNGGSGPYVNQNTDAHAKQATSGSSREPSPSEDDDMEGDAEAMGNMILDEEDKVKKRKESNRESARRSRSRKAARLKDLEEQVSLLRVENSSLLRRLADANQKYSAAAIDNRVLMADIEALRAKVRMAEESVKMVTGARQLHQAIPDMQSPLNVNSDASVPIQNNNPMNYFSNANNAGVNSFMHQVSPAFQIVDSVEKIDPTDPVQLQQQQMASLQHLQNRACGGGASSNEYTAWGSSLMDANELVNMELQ
Briefly: protein-binding microarray (RPBM); PBS, 2% BSA, 51.3 ng/ul salmon testes DNA, 50 uM zinc acetate, 200 nM TF, 25 C, 1 h; high values mean tight binding. As to conditions: protein: recombinant; tags: N-terminal polyhistidine and DsRed monomer fusion (pET32a); chain copies: 2; label: CyDye5-dUTP incorporated in the synthesized complementary strand; 3' TTTTT single-stranded linker to array surface; dsDNA, one strand shown. The gist of the method:
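Binding signal here means per-feature fluorescence intensity in arbitrary units. The values were read on an Axon 4000B scanner after a custom Agilent array, double-stranded by primer extension with Cy5-dUTP, was incubated with 200 nM protein at 25 °C for 1 h in PBS with 2% BSA, salmon testes DNA and 50 µM zinc acetate, then washed. The proteins were transcription factors with an N-terminal polyhistidine tag and DsRed, expressed in E. coli BL21-CodonPlus and purified on Ni–NTA.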
Consider “AGGGTTATAATTAGATGGGTAGTGGAGGTAGGTAAGAAAACGGAGTCACCTAGTGCAG”, for which the binding signal was 4130 fluorescence intensity (a.u.).
Then “CACCCGCACCCGCCCGCACGGCCGCGCCCGCGTCACCACCCGGAGTCACCTAGTGCAG”, with 6150 fluorescence intensity (a.u.).
In the case of “GGGTTGTGGTTGTTGTACGTTGTTGTTGACGGCGATGGTTCGGAGTCACCTAGTGCAG” it was 3460 fluorescence intensity (a.u.); in that of “TGTATTTTCTGACGTTGGTAGCACGGTAGCACCCGATATTCGGAGTCACCTAGTGCAG”, 4250 fluorescence intensity (a.u.).
On to “TGTGTTCCCTTTCGGTACGTTGTATTTCGACCCTGACGTTCGGAGTCACCTAGTGCAG”, for which the binding signal was 42700 fluorescence intensity (a.u.).
Take “GCTGGTAAAGCGGTGCGCCGGTGCCGCCACGTCCTCGCACCGGAGTCACCTAGTGCAG”: the binding signal was 15100 fluorescence intensity (a.u.).
In the case of “CTAGAATGAGTGTTATGGCAGAGTGGTAGATGCTTGAAAACGGAGTCACCTAGTGCAG” it was 29600 fluorescence intensity (a.u.).
Then “CCACGCGGACACTGACACGTCATCATCGTGTTCGTTTCCTCGGAGTCACCTAGTGCAG”, with 39300 fluorescence intensity (a.u.).
In the case of “CATCACGCTGACGTGTCCTTTCGTTTGGACACGGACATCTCGGAGTCACCTAGTGCAG”, the binding signal was 15000 fluorescence intensity (a.u.).
As to “TTTCCCCGGTGGATCGTGTTCGGACACGTCGCGGCCCCTCCGGAGTCACCTAGTGCAG”, the binding signal was 6200 fluorescence intensity (a.u.).
Then “AATGGGGCTATAGGTAATTATGCTTAGAAGTCCGGTTCATCGGAGTCACCTAGTGCAG”, with 5130 fluorescence intensity (a.u.).
Then “GTTGGGGCGCCTCTGGGGCTGTCCACGTCGGATAGCTACACGGAGTCACCTAGTGCAG”, with 20700 fluorescence intensity (a.u.).
In the case of “AATCCGAGTAGTCATTGTCGTTTCCATGCAGAATTATGGTCGGAGTCACCTAGTGCAG” it was 4030 fluorescence intensity (a.u.); in that of “GAATCCATCGACACGTTTCTTTCGTCAGAACAGTGTCCGTCGGAGTCACCTAGTGCAG”, 3420 fluorescence intensity (a.u.).
For the sequence “CAATCCGTTGATCGGGGTCGTAGTCCATCGACAGAAATTACGGAGTCACCTAGTGCAG”, the binding signal is 41800 fluorescence intensity (a.u.).
In the case of “CGCGTCCGCAGTGTCCCACTCCCGCCACTCCTTCCACCCCCGGAGTCACCTAGTGCAG” it was 3780 fluorescence intensity (a.u.).
For “CTCTCTCTCGGCTTCCACTCCCGTCTCCTCGTCTCCTCGCCGGAGTCACCTAGTGCAG”, the binding signal was 4090 fluorescence intensity (a.u.).
For the sequence “ATTGACGCGCCTCGGTATTACCTCACTAGCTGCGTCATTGCGGAGTCACCTAGTGCAG”, the binding signal was 6460 fluorescence intensity (a.u.).
In the case of “ATATTGTCACGTGTCACATGTTAGTTTGTTCAGGAACGGACGGAGTCACCTAGTGCAG” it was 5880 fluorescence intensity (a.u.).
Turning to “ATGTTTAATCAACCTCTAAATCAATAAGATTAGTCATGTACGGAGTCACCTAGTGCAG”, the binding signal is 3950 fluorescence intensity (a.u.).
In the case of “TCCATTAAGCCTCCGTTTAGTAAAGATAAAGATTGGTCAACGGAGTCACCTAGTGCAG” it was 44200 fluorescence intensity (a.u.); in that of “TTATTAAGCCTAATTAATCCATCATTAGTAAATATTTACTCGGAGTCACCTAGTGCAG”, 3780 fluorescence intensity (a.u.).
As for “ACTTTCTTGAATTTAATGCGTGACTCTCCATTCGTCCACACGGAGTCACCTAGTGCAG”, the binding signal was 3620 fluorescence intensity (a.u.).
